BAZ2B inh: BAZ2B (human) inhibition; Potency, µM (highest dose often 114 µM), for the others: at the highest dose activity change, negative = inhibition, most hits filed as inhibitors; AID 504333; AlphaScreen BAZ2B-H3K14Ac peptide displacement; actives 4.4% (n = 360,000); note: % is set by controls: 0 for no effect and ±100 for the full control effect; nearly all actives have a fitted effect of over 60% in size
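BAZ2B 50 nM plus b-H3(5-23)K14Ac 50 nM, PBS pH 7.4/0.01% Tween-20, 30 min RT; compound added (max 110 uM), 30 min RT; streptavidin donor/Ni-chelate acceptor beads 10 ug/mL final, 20 min dark; AlphaScreen read.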
L3MBTL1 inh: inhibitors of human L3MBTL1; AID 485360; actives 0.66% (n = 230,000); Q9Y468; AlphaScreen L3MBTL1–H3K9me1 peptide binding; Potency, µM (series often up to 57.1 µM), without a hit: top-dose activity, negative = inhibition, hits mostly inhibitors; note: % is set by controls: 0 for no effect and ±100 for the full control effect; nearly all actives have a fitted effect of over 60% in size
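AlphaScreen assay: L3MBTL1 (50 nM final) was preincubated 30 min at room temperature with biotinylated H3(1-15)K9me1 peptide (75 nM final), then 30 min with library compounds; streptavidin donor and nickel chelate acceptor beads (10 ug/mL final) added, 30 min dark.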
JMJD2A Tudor inh: inhibitors of human JMJD2A Tudor domain. AID 504339. Potency, µM (top dose mostly 114 µM), without a hit: at the top dose activity change, negative = inhibition, usual class: inhibitors. O75164. AlphaScreen JMJD2A-Tudor / H3K4me3 peptide binding. actives 4.4% (n = 390,000); note: % is set by controls: 0 for no effect and ±100 for the full control effect; nearly all actives have a fitted effect of over 50% in size
HP1b chromo inh: inhibitors of HP1-beta chromodomain binding to methylated histone tails | P83916 | Potency, µM (top dose mostly 114 µM), for inactives: at the top dose activity change, negative = inhibition, actives largely listed as inhibitors | actives 0.56% (n = 390,000) | AlphaScreen HP1-beta / biotin-H3K9me3 peptide binding | AID 540317; note: nearly all actives have a fitted effect of over 70% in size
Target sequence (P83916 whole entry, looked up): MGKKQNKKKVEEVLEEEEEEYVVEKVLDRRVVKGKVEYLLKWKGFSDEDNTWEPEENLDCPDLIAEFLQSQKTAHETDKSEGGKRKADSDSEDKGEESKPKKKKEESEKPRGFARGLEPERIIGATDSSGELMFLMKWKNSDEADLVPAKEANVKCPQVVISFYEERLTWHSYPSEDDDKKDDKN
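HP1-beta protein (50 nM final) preincubated 30 min at room temperature with biotinylated H3(1-18)K9me3 peptide (50 nM) in PBS pH 7.4, 0.01% Tween-20, then compound added for 30 min. AlphaScreen streptavidin donor/nickel chelate acceptor beads (10 ug/mL final), 30 min dark, luminescence read.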
G9a block: inhibitors of human histone lysine methyltransferase G9a; G9a H3K9 monomethylation, AlphaScreen, 2 h; Potency, µM (titrated, usually from 102 µM), for inactives: at the highest dose activity, negative = inhibition, hits mostly inhibitors; Q96KQ7; AID 504332; actives 8.8% (n = 350,000); note: % is set by controls: 0 for no effect and ±100 for the full control effect; nearly all actives have a fitted effect of over 75% in size
Target sequence (Q96KQ7 913-1193 limits assumed): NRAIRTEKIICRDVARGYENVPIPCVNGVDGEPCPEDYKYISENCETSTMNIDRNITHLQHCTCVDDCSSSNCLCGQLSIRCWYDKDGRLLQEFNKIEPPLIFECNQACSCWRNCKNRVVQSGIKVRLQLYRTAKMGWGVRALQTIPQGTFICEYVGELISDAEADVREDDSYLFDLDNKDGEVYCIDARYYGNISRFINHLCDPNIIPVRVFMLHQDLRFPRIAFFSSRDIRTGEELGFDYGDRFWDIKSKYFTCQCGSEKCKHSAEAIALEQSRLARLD
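G9a (20 nM) was preincubated 15 min with compound, then reacted 2 h at room temperature with 500 nM biotin-H3K9 peptide and 20 µM SAM. Monomethyl-H3K9 detected by AlphaScreen using anti-H3K9me1 antibody.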
An asterisk follows results filed as active; ? = inconclusive; . = no result given; [ ] = dose if it differs, or a comment. An excerpt weighted towards active compounds, which were near 11% of everything screened. Calls come from the whole dose curve; as a rule, active = well fitted inhibition curve with a large enough effect; inconclusive = small, poorly fitted or top-dose-only effect; inactive = no such curve, though single readings can be large or run the other way. Potency is the fitted concentration of half-maximal effect.

SMILES	BAZ2B inh	L3MBTL1 inh	JMJD2A Tudor inh	HP1b chromo inh	G9a block
CN(C)c1ccc(CNn2cnnc2SCc2ccc(F)cc2)cc1	45µM*	.	?	-6%	?
COc1ccc(C(C)NS(=O)(=O)Cc2ccccc2)cc1 (stereo not given)	-9%	4%	-13%	20%	50µM*
CCC12CC3CC(C1)CC(C(=O)Nc1nn[nH]n1)(C3)C2	?	-5%	25µM*	2%	20µM*
CCc1ccc2occ(CC(=O)Nc3nnc(C)s3)c2c1	-5%	.	-3%	36%	1%[59 µM]
Nc1ccc(S(=O)(=O)N2CCCN(S(=O)(=O)c3ccc4c(c3)OCCO4)CC2)cc1	.	.	89µM*	.	.
COc1ccc(OCc2nnc3n2N=C(c2ccc(OC)cc2)CS3)cc1	-32%	.	?	29%	50µM*
O=C(Nc1ccc(Cl)cc1)C1CCN(c2nc3ccccc3nc2C(F)(F)F)CC1	-1%	.	-4%	13%	11%[59 µM]
O=C(NCCc1ccccc1)c1ccc(NCC2CCCO2)c([N+](=O)[O-])c1 (stereo not given)	?	.	-22%	-1%	-2%[59 µM]
O=C(CN1CCN(Cc2ccccc2)CC1)NNC(=O)c1ccc(Cl)cc1	13%	4%	-6%	17%	50µM*
Cc1ccc(NC(=O)CCn2c(=O)c3cccn3c3ccccc32)c(Cl)c1	-19%	.	-28%	26%	-26%[59 µM]
O=C(N/N=C/c1ccncc1)c1cc([N+](=O)[O-])cc([N+](=O)[O-])c1O	?	-10%	79µM*	24%	?
O=C(Cn1ncc2c([nH]c3ccccc32)c1=O)NCc1cccc(Cl)c1	-6%	.	-10%	17%	-8%[59 µM]
Cc1cc(C)c2c(=O)n(CC(=O)Nc3cccc(Cl)c3C)sc2n1	?	.	2µM*	7.9µM*	0.28µM*
O=C(CSc1nc2ccc(NC(=O)c3ccccc3C(=O)O)cc2s1)Nc1c(Cl)cccc1Cl	?	.	-26%	-6%	71µM*
CCOC(=O)c1cc(-c2ccc(F)cc2)n(CC(=O)NCc2cccnc2)c1C	-7%	.	-23%	9%	5%
COc1ccc(/C=C2\SC(=O)N(CCC(=O)Nc3ccccc3)C2=O)cc1OC	4%	10%	-10%	20%	?
CCOC(=O)CNc1ccc(C(=O)OCC)cc1[N+](=O)[O-]	10%	-2%	-2%	18%	19%[59 µM]
COC(=O)COc1cc(C)cc2oc(=O)c(CC(=O)OC)c(C)c12	-4%	1%	-8%	12%	9%[59 µM]
Cn1c(CCNC(=O)c2ccco2)nc2cc(NC(=O)c3ccco3)ccc21	-7%	-2%	3%	43%	14µM*
O=Nc1ccc2oc(=O)ccc2c1	.	.	.	.	2.2µM*
COc1ccc2c(c1)c(C(=O)CN1CCN(Cc3ccccc3)CC1)c(C)n2C	-4%	-2%	-19%	22%	.
COc1cc(NS(=O)(=O)c2ccc(NC(=S)Nc3ccccc3)cc2)nc(OC)n1	-10%	.	-6%	33%	24%
CCN1CCN(Cc2ccc(NC(=O)c3ccc(C)c(NC(=O)c4ccnnc4)c3)cc2C(F)(F)F)CC1	0%	.	-14%	47%	-11%[12.7 µM]
Nc1c(C(=O)NCc2ccc(Cl)cc2)sc2nc3c(c(C(F)(F)F)c12)CCC3	4%	11%	21%	72%	45µM*
Cc1ccc(NC(=O)C(=O)C2C(=O)Nc3ccccc32)cc1 (stereo not given)	3%	-3%	-13%	38%	?
SMILES	BAZ2B inh	L3MBTL1 inh	JMJD2A Tudor inh	HP1b chromo inh	G9a block
O=C(NCCCOc1ccc([N+](=O)[O-])cc1Cl)OCc1ccccc1	.	.	-12%	27%	.
CCN(CC)c1ccc(NC(=O)c2ccccc2)cc1S(=O)(=O)Nc1ccccc1OC	-36%	-3%	79µM*	?	1µM*
Cc1cc(Cl)c2oc(C(=O)N(C)C3CCOC3)c(C)c2c1 (stereo not given)	-17%	.	14µM*	6%	-7%
COc1ccc(OCCCC(=O)N(CCC2=CCCCC2)c2c(N)n(Cc3ccccc3)c(=O)[nH]c2=O)cc1	-26%	-3%	0%	23%	-4%[0.501 µM]
COc1cc2sc3ccc(C#CC4(O)CCCCC4)cc3c(=O)c2cc1OC	.	.	3%	43%	.
CCC(Oc1ccccc1F)C(=O)Nc1c(C(=O)c2ccccc2)oc2ccccc12 (stereo not given)	54%	.	63%	85%	101%[59 µM]
O=C(Nc1nc2ccccc2c(=O)s1)c1ccco1	-29%	.	-15%	19%	71µM*
CCC1CCc2sc(C(=O)OCC(=O)N(CCOC)c3c(N)n(Cc4ccccc4)c(=O)[nH]c3=O)cc2C1 (stereo not given)	1%	-11%	-8%	11%	28µM*
COc1cccc(OCc2cc(C3Nc4ccccc4C(=O)N3c3ccccc3)ccc2OC)c1 (stereo not given)	.	.	-4%[57.1 µM]	18%[57 µM]	.
COc1ccc(S(=O)(=O)NCc2cc(-c3ccccc3Cl)no2)cc1	3%	-1%	-10%	10%	-4%
Cc1ccc2cc(CCNC(=O)c3ccco3)c(=O)[nH]c2c1C	9%	35%	-11%	48%	79µM*
COc1cccc(C(=O)Nc2sc3c(c2C#N)CCN(C(C)=O)C3)c1	.	.	-30%	?	5µM*
O=C(O)CC(NS(=O)(=O)c1ccc(Cl)s1)c1ccccc1 (stereo not given)	7%[57.1 µM]	.	-10%	33%	1%[59 µM]
O=C(Nc1ccccc1N1CCCC1)C1CCN(S(=O)(=O)c2ccccc2)CC1	-38%	-9%	?	-8%	50µM*
O=C(COC(=O)CNC(=O)c1ccccc1F)Nc1nnc(-c2ccccc2)o1	-38%	-2%	-28%	48%	56µM*
Cc1ccc(OCCSc2nc3ccccc3n2CC(=O)N2CCCCC2)c(C)c1	-25%	.	-30%	3%	14µM*
COc1ccc(NC(=O)COC(=O)c2ccc(-n3cnnn3)cc2)cc1Cl	3%	6%	-11%	19%	40µM*
COc1ccc(-n2cc(C(=O)c3ccccc3O)cn2)cc1	23%	.	20%	49%	77%
O=C(NCCn1c(C(F)(F)F)nc2cc(C(F)(F)F)ccc21)[C@H]1CCCN1c1nc(CN2CCCCC2)cs1	-30%	-1%	-28%	33%	71µM*
CCN(CC)C(=O)CSc1nnc(-c2ccccc2)o1	12%	.	-4%	26%	79µM*
COc1ccc(NC(=O)COC(=O)CCOc2ccccc2C)cc1Cl	14%	5%	10%	60%	0%[59 µM]
N[C@@H](Cc1ccc(O)c(O)c1)C(=O)O	.	.	40µM*	20µM*	20µM*
O=C(CN1CCN(Cc2ccc(Cl)cc2)CC1)N/N=C/c1cccc(F)c1	-12%	3%	-4%	16%	.
CC(C)CC(=O)Nc1sc2c(c1C(=O)O)CCCCC2	?	-17%	-19%	19%	71µM*
Cc1nnc(NC(=O)C2CCCO2)s1 (stereo not given)	1%	11%[11.4 µM]	-19%	-5%	8.9µM*
Cc1c(C(=O)O)cccc1-n1c(C)cc(/C=C(/C#N)C(=O)NCc2ccccc2)c1C	56µM*	?	-16%	17%	50µM*
